# Measured values taken from PubChem BioAssay AID493179 (National Center for Advancing Translational Sciences (NCATS), 2011).
# Inconclusive results are not listed. Unmarked numbers belong to inactive results. Active and inactive are the calls of the source. Calls follow the shape of the dose curve; as a rule, active = well fitted inhibition curve with a large enough effect; inconclusive = small, poorly fitted or top-dose-only effect; inactive = flat fitted curve, though single readings scatter.
# Test: Secondary Assay for General miRNAs Modulators and/or Inhibitors/Activators of miR-21: miR-30 Firefly Luciferase Assay for second round cherrypicks
# Settings: HeLa miR-30 FLuc reporter, luminescence, 48 h; series mostly up to 38.3 µM; activity change, negative = inhibition: at the top concentration
# Description: MLPCN Grant: 1 R21 NS059478-01 Assay Provider: Qihong Huang, The Wistar Institute NCGC Assay Overview: MicroRNAs (miRNAs) are endogenously encoded small (~20-25 nucleotides), nonprotein-coding RNAs that are involved in post-transcriptional repression of target messenger RNAs (mRNAs) (Le and Hannon, 2004). Estimated to be involved in the regulation of 30% of all protein-coding mRNAs (Filipowicz et al., 2008), miRNAs play a significant role in many biological processes including cellular differentiation and tissue development (Ghildiyal and Zamore, 2009). […] Compounds active in the miR-21 FLuc assay were clustered using Leadscope and active chemical series were prioritized based on chemical properties, potential for medicinal chemistry optimization, and SAR. Within each chemical series, representative compounds were re-acquired to test for activity in a secondary assay based on the quality of their CRC, efficacy, and potency. The secondary assay to determine if compounds active in the miR-21 FLuc assay were potentially specific for miR-21 and were not general modulators of the miRNA pathway was another cell-based FLuc reporter gene assay, this time targeting miR-30. Compounds found active in both the miR-21 FLuc and miR-30 FLuc assays are not considered miR-21 specific compounds, and may be general miRNA modulators.
# NCGC Assay Protocol Summary: Reagents: HeLa cells stably expressing firefly luciferase (FLuc) under the control of a CMV promoter (upstream) and a miR-30 binding sequence directly downstream of the gene. These cells also stably express miR-30. Control compounds used were compound C3 (provided by collaborator), N6-phenyladenosine (MP Biomedicals, 0215379625), and DMSO. Assay Summary: 6uL of HeLa miR-30-FLuc cells in assay buffer (DMEM, Invitrogen #21063-029; 10% FBS, HyClone #SH30071.03) were dispensed at 1000cells/well (1.7 x 10^5 cells/mL) into Greiner solid-white TC-treated 1536-well plates using a Multidrop Combi (Thermo Fisher Scientific). Plates were incubated for one hour at 37 degree Celsius, 95% humidity, 5% CO2. These assay plates were then treated with 23nL of compound or DMSO using a Kalypsys pin tool, which allows for delivery of a 24-point titration of each compound to the assay plate, with a final compound concentration ranging from approximately 40uM to 5pM. Assay plates were then incubated for 48 hours. After incubation, plates were allowed to come to RT for one hour prior to delivery of 3uL of 3X luciferase detection reagent. After a 15 minute incubation to allow for cell lysis, luciferase activity was measured using a ViewLux CCD imager (PerkinElmer), with an average exposure time of 2-12 seconds. Keywords: NIH Roadmap, MLPCN, MLSMR, qHTS, miR-21, miR-30, microRNA, firefly luciferase, FLuc.
SMILES,Potency,"activity change, negative = inhibition [%]"
CCc1cc(C(=O)Nc2ccccc2)cs1,2.83 µM (active),–
O=C(NC1CCCCCC1)C1CCN(C(=O)N2CCOc3ccc(Cl)cc32)CC1,–,-4.96
COCCNC(=O)c1ccc2c(c1)ncn2-c1ccc(F)c(F)c1,22.5 µM (active),–
Cc1ccc2nc(-c3ccc(NC(=O)c4ccc(S(C)(=O)=O)cc4)cc3)sc2c1,–,-8.74
Cc1ccc(NC(=O)c2ccc(-c3ccccc3)s2)cc1,5.04 µM (active),–
CCc1ccc(C(=O)NCc2cccs2)s1,20 µM (active),–
CN(c1ccccc1)S(=O)(=O)c1nnc(NC(=O)c2ccco2)s1,–,0.66
CC(C)(C)CC(=O)Nc1nnc(-c2cccs2)s1,5.04 µM (active),–
Cc1ccccc1NC(=O)c1cc2c([nH]c1=O)CC(C)(C)CC2=O,0.634 µM (active),–
CC(C)c1cc(C(=O)Nc2cccnc2)no1,3.56 µM (active),–
Cc1ccc(-c2cc(C(=O)NCC3CCCO3)no2)cc1 (stereo not given),3.56 µM (active),–
Cc1ccc(-n2ncc3c(Nc4ccc5c(c4)OCCO5)ncnc32)cc1Cl,10 µM (active),–
CCOC(=O)c1cccc(NC(=O)c2cc(CN3CCCC3)on2)c1,4.49 µM (active),–
CCC(=O)Nc1sc(C(=O)Nc2ccccc2)c(C)c1C(=O)OC,11.3 µM (active),–
Cc1cc(C)c2c(N)c(C(=O)Nc3ccccc3C(F)(F)F)sc2n1,11.3 µM (active),–
CCOCCCNC(=O)c1cc2c(=O)n3ccccc3nc2s1,11.3 µM (active),–
COc1ccccc1N1CCN(C(=O)c2nc(-c3ccc(C)cc3)n3c2CCCCC3)CC1,–,8.55
Cc1ccc2c(Cl)c(C(=O)Nc3ccc4c(c3)OCO4)sc2c1,1.59 µM (active),–
CC(=O)N1CCc2cc(CNC(=O)Cc3ccc(F)cc3)ccc21,10 µM (active),–
CC(C)(C)C1CCc2nc(NC(=O)Cc3ccc(Cl)cc3)sc2C1 (stereo not given),–,-15

SMILES,Potency,"activity change, negative = inhibition [%]"
CC(c1ccccn1)N(C)C(=O)c1ccc2nc(Cc3cccc(Cl)c3)oc2c1 (stereo not given),6.34 µM (active),–
CN(C)c1ccc(CNC(=O)C2COc3ccccc3C2)cc1 (stereo not given),–,-18.4
Cc1cc(N2CCN(C)CC2)nc2ccc(NC(=O)c3ccccc3F)cc12,10 µM (active),–
CCCCN1CCc2c([nH]c3ccccc23)C1=O,11.3 µM (active),–
C/C(=N/NC(=O)c1ccccc1)c1ccc(NC(=O)C(F)(F)F)cc1,–,-12.5
CC(=O)O[C@H]1C[C@@]2(C)[C@@H](C[C@@H](O)[C@H]3[C@@]4(C)CC[C@@H](O)[C@@H](C)C4CC[C@@]32C)/C1=C(\CCC=C(C)C)C(=O)O (stereo not given in full),–,-1.25
CCOC(=O)C1CCN(C(=O)c2ccc(-n3ccc4ccccc43)s2)CC1,11.3 µM (active),–
Cc1ccccc1C(=O)Nc1nnc(-c2ccco2)o1,12.6 µM (active),–
O=C(Nc1sc2c(c1C(=O)NCc1ccco1)CCCC2)c1cc(=O)c2ccccc2o1,7.11 µM (active),–
Cc1ccc(C(=O)Nc2ccc3c(c2)ncn3C)cc1,2.83 µM (active),–
CCC(CC)C(=O)Nc1nnc(S(=O)(=O)N2CCCCCC2)s1,–,10.7
CC(=O)c1ccc(Oc2ncnc3c2oc2ccccc23)cc1,3.18 µM (active),–
CCCOc1ccc(OC(=O)c2ccc(-c3ccc(CCC)cn3)cc2)cc1,1.59 µM (active),–
CCC(C)NC(=O)CCCn1c(=O)c2cccn2c2ccccc21 (stereo not given),–,-2.15
Cc1cccc(NC(=O)Nc2ccc(Br)cc2)n1,4.49 µM (active),–
CCCCc1nn2c(=O)cc(COC(=O)c3cccc(NC(=O)c4cccc(C)c4)c3)nc2s1,4 µM (active),–
COc1ccc(Nc2nc(C)c3ccccc3n2)cc1,11.3 µM (active),–
Cc1ccccc1OCc1nc2c3cnn(-c4ccccc4F)c3ncn2n1,20 µM (active),–
COc1ccc(CNc2nc(-c3ccco3)nn2C(=O)c2ccccc2Cl)cc1,22.5 µM (active),–
CCC(C)C(=O)N1CCCC(c2nc(-c3cccs3)no2)C1 (stereo not given),6.34 µM (active),–
